Experimental data taken from PubChem BioAssay (Tox21).
Records with an inconclusive call do not appear. Calls of active or inactive are those of the source. Unless noted, the call rests on the fitted dose curve; in most records, active means well fitted curve in the direction sought with a large enough effect in the repeat runs; inconclusive means weak or mixed curves; inactive means no such curve, though single readings can be large; an effect the other way counts as inactive or inconclusive.

Tests used:
[1] = target: Nuclear receptor ROR-gamma (Homo sapiens) (UniProt P51449); experiment: qHTS assay to identify small molecule antagonists of the retinoid-related orphan receptor gamma (ROR-gamma) signaling pathway (AID 1159521; further: nearly all actives have a fitted effect of over 50% in size; further: potency means the concentration at half of the fitted maximal effect); settings: Tet-on RORgamma CHO cells, RORE-luciferase, 16 h; series mostly up to 92.4 µM
Outline: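 Decreased RORE-driven luciferase luminescence indicates antagonism. Tet-on RORγ CHO cells received compound, then 1 uM final doxycycline 2 h later; signal read after 16 h incubation.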

[2] = qHTS assay to identify small molecule antagonists of the retinoid acid receptor (RAR) signaling pathway - cell viability counter screen (AID 1159551); settings: C3RL4 cells viability, ATP luminescence (CellTiter-Glo), 6 h; series mostly up to 92.4 µM; further: nearly all actives have a fitted effect of over 35% in size
Outline: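 Seed C3RL4 cells; next day add compound, then retinol to 1 uM final; incubate 6 h at 37 C; add CellTiter-Glo; read luminescence after 30 min at RT.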

[3] = qHTS assay to identify small molecule antagonists of the retinoic acid receptor (RAR) signaling pathway (AID 1159552; further: nearly all actives have a fitted effect of over 50% in size; further: potency means the concentration at half of the fitted maximal effect); settings: C3RL4 RARE luciferase reporter, retinol-stimulated, 6 h; series mostly up to 92.4 µM
Outline: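 C3RL4 RARE-luc cells, overnight plating; retinol 1 uM final added right after compound; 6 hr 37 C; luciferase read at 30 min RT.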

[4] = target: Vitamin D3 receptor (Homo sapiens) (UniProt P11473); experiment: qHTS assay to identify small molecule agonists of the vitamin D receptor (VDR) signaling pathway (AID 743222; calls by dose curve); settings: HEK293T VDR-UAS-bla, beta-lactamase FRET ratio, 16 h; series mostly up to 63.5 µM
Outline: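 VDR-bla cells were seeded, left 4 h, treated with compounds in DMSO for 16 h, incubated 2 h at RT with B/G FRET substrate, and read for fluorescence.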

[5] = qHTS assay to identify small molecule agonists of the vitamin D receptor (VDR) signaling pathway - cell viability counter screen (AID 743224); settings: VDR-bla HEK293T viability, CellTiter-Glo luminescence, 16 h; series mostly up to 62.6 µM; further: nearly all actives have a fitted effect of over 50% in size; further: potency means the concentration at half of the fitted maximal effect
Outline: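 Here cell health was gauged by luminescent ATP detection (CellTiter-Glo, 30 min RT) in VDR-bla cells that had been incubated with test compounds for 16 h at 37C and 5% CO2.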

[6] = target: Retinoic acid receptor RXR-alpha (Homo sapiens) (UniProt P19793); experiment: qHTS assay to identify small molecule agonists of the RXR signaling pathway (AID 1159527; calls by dose curve; further: nearly all actives have a fitted effect of over 35% in size); settings: HEK293T RXRa-UAS-bla, beta-lactamase ratio, 16 h; series mostly up to 76.8 µM
Outline: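 16 hr incubation of compound-treated RXR-alpha-UAS-bla HEK 293T cells (2% charcoal-stripped FBS, 37 C) preceded a 2 hr room-temperature LiveBLAzer FRET substrate step and blue/green fluorescence measurement.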

[7] = qHTS assay to identify small molecule agonists of the RXR signaling pathway - cell viability counter screen (AID 1159529); settings: RXR-alpha-bla HEK293T viability, CellTiter-Glo, 16 h; series mostly up to 76.8 µM; further: nearly all actives have a fitted effect of over 50% in size; further: potency means the concentration at half of the fitted maximal effect
Outline: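 In this parallel viability measure, GeneBLAzer RXR-alpha HEK 293T cells (2% charcoal-stripped FBS) were given a 5 hr preincubation, treated with compounds 16 hr at 37 C, and read by CellTiter-Glo luminescence.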

[8] = qHTS assay to identify small molecule antagonists of the peroxisome proliferator-activated receptor delta (PPARd) signaling pathway - cell viability counter screen (AID 743213); settings: PPARd-bla HEK293H viability, CellTiter-Glo luminescence, 17 h; series mostly up to 62 µM; further: nearly all actives have a fitted effect of over 50% in size; further: potency means the concentration at half of the fitted maximal effect
Outline: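 PPARd-bla HEK293H cells (3000/well) got compound plus 300 nM L165041 agonist for 17 h at 37 C. Viability in the same wells came from CellTiter-Glo luminescence after 30 min at room temperature.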

[9] = target: Peroxisome proliferator-activated receptor delta (Homo sapiens) (UniProt Q03181); experiment: qHTS assay to identify small molecule antagonists of the peroxisome proliferator-activated receptor delta (PPARd) signaling pathway (AID 743215; active means well fitted inhibition curve with a large enough effect in the signal ratio in the repeat runs, not every such curve was filed as active; the % refers to the signal ratio;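 further: cells stimulated with agonist L165041 at 300 nM final during compound exposure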); settings: HEK293H PPARd-UAS-bla, beta-lactamase FRET ratio, antagonist, 17 h; series mostly up to 62 µM
Outline: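 With L165041 present at 300 nM final, compounds were incubated 17 h at 37 C on PPARd UAS-bla HEK293H cells. A FRET-based beta-lactamase substrate was then applied for 2 h at room temperature and fluorescence intensity recorded.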

[10] = qHTS assay to identify small molecule agonists of the farnesoid-X-receptor (FXR) signaling pathway - cell viability counter screen (AID 743218); settings: FXR-bla HEK293T viability, CellTiter-Glo luminescence, 16 h; series mostly up to 62.6 µM; further: nearly all actives have a fitted effect of over 45% in size; further: potency means the concentration at half of the fitted maximal effect
Outline: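 After 16 h at 37 C with test compounds, FXR-bla HEK 293T cells were given LiveBLAzer B/G substrate for 2 h at RT and then CellTiter-Glo; luminescence was taken after 30 min.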

[11] = qHTS assay to identify small molecule antagonists of the farnesoid-X-receptor (FXR) signaling pathway - cell viability counter screen (AID 743221; active means well fitted cell-killing curve with a large enough effect in the repeat runs, not every such curve was filed as active; further: nearly all actives have a fitted effect of over 50% in size); settings: FXR-bla HEK293T viability, CellTiter-Glo luminescence, 16 h; series mostly up to 62.6 µM
Outline: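 After a 5 h settling period, FXR-bla HEK 293T cells receive compound and chenodeoxycholic acid (50 uM final) and incubate 16 h at 37 C; CellTiter-Glo luminescence, read after 30 min at room temperature, reports cell viability.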

[12] = target: Vitamin D3 receptor (Homo sapiens) (UniProt P11473); experiment: qHTS assay to identify small molecule antagonists of the vitamin D receptor (VDR) signaling pathway (AID 743223; active means well fitted inhibition curve with a large enough effect in the signal ratio in the repeat runs, not every such curve was filed as active; the % refers to the signal ratio); settings: VDR-UAS-bla HEK293T, beta-lactamase FRET ratio, 16 h; series mostly up to 61 µM
Outline: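 Reporter line VDR-bla; stimulus 1alpha,25-(OH)2 vitamin D3, 3 nM final; compound co-addition, 16 h 37C/5% CO2; LiveBLAzer B/G substrate 2 h RT; fluorescence intensity.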

[13] = qHTS assay to identify small molecule antagonists of the vitamin D receptor (VDR) signaling pathway - cell viability counter screen (AID 743225); settings: VDR-bla HEK293T viability, CellTiter-Glo luminescence, 16 h; series mostly up to 61 µM; further: nearly all actives have a fitted effect of over 50% in size; further: potency means the concentration at half of the fitted maximal effect
Outline: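 Parallel cytotoxicity test: VDR-UAS-bla HEK 293T, 3 nM (final) 1-alpha,25-dihydroxyvitamin D3 with test compound, 16 h, 37C. Endpoint is CellTiter-Glo luminescence in the same wells.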

[14] = qHTS assay to identify small molecule agonists of the AP-1 signaling pathway - cell viability counter screen (AID 1159525; calls by dose curve; further: nearly all actives have a fitted effect of over 55% in size); settings: ME-180 AP-1-bla cells viability, ATP luminescence, 5 h; series mostly up to 76.8 µM
Outline: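 Luminescent ATP readout (Cell Titer Glo, 30 min RT), normalised to DMSO and tetra n-octyl ammonium bromide controls. Cells were ME-180 AP-1-bla in 0.5% dialyzed FBS Opti-MEM, with a 5 h, 37 °C compound exposure.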

[15] = qHTS assay to identify small molecule agonists of the retinoic acid receptor (RAR) signaling pathway (AID 1159553); settings: C3RL4 RARE luciferase reporter, agonist, 6 h; series mostly up to 73.3 µM
Outline: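 Activation of retinol signaling was monitored via a RARE luciferase reporter in C3RL4 cells. After 6 hr compound treatment at 37 C, detection reagent was added for 30 min at room temperature before luminescence reading.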

[16] = qHTS assay to identify small molecule antagonists of the estrogen related receptor (ERR) signaling pathway - cell viability counter screen (AID 1224818); settings: ERR reporter cell line viability counter screen; series mostly up to 46.1 µM;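 further: viability measured after 17.5 h of compound exposure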
Outline: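 In the same ERR cell assay, compound-treated wells (17.5 h, 37 C) were multiplexed with a fluorogenic viability reagent, CellTiter-Fluor, read after 30 min to flag cytotoxic substances.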

[17] = qHTS assay to identify small molecule agonists of the AP-1 signaling pathway (AID 1159526; calls by dose curve); settings: ME-180 (cervical carcinoma) AP-1-bla reporter, beta-lactamase FRET ratio, 5 h; series mostly up to 76.8 µM
[18] = target: Bile acid receptor (Homo sapiens) (UniProt Q96RI1); experiment: qHTS assay to identify small molecule antagonists of the farnesoid-X-receptor (FXR) signaling pathway (AID 743217; active means well fitted inhibition curve with a large enough effect in the signal ratio in the repeat runs, not every such curve was filed as active; the % refers to the signal ratio); settings: HEK293T FXR-UAS-bla, beta-lactamase ratio, CDCA-stimulated, 16 h; series mostly up to 62.6 µM
Outline: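 In this cell-based antagonist screen, inhibition of CDCA-driven (50 uM final) UAS-beta-lactamase expression in HEK 293T cells was measured by FRET fluorescence following 16 h compound exposure at 37 °C.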

Measured: Potency

Sequence of Retinoic acid receptor RXR-alpha (Homo sapiens) (P19793 whole entry, looked up): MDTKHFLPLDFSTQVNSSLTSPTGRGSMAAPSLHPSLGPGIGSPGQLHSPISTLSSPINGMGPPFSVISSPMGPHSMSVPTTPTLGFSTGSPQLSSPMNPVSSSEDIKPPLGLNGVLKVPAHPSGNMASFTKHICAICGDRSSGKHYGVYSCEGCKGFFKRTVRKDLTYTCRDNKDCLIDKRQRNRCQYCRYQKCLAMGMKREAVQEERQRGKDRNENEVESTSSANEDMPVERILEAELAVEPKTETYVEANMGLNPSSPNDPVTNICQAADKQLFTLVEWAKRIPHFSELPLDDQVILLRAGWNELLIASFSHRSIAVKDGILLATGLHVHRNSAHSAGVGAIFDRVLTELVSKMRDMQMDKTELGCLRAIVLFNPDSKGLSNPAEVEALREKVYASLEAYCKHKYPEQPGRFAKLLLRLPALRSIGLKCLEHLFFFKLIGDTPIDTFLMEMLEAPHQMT
Sequence of Vitamin D3 receptor (Homo sapiens) (P11473 whole entry, looked up): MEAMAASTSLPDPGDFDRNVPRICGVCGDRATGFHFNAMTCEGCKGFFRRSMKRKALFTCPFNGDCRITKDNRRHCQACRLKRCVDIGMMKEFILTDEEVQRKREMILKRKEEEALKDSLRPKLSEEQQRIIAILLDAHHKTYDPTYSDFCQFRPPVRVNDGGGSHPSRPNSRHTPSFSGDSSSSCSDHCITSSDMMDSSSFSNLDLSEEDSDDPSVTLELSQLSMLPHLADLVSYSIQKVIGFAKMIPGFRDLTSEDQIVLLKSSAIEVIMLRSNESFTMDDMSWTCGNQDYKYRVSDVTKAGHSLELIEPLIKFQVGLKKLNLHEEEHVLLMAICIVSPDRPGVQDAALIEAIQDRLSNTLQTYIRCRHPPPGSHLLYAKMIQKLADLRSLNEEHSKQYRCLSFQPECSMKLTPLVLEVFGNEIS
Sequence of Peroxisome proliferator-activated receptor delta (Homo sapiens) (Q03181 whole entry, looked up): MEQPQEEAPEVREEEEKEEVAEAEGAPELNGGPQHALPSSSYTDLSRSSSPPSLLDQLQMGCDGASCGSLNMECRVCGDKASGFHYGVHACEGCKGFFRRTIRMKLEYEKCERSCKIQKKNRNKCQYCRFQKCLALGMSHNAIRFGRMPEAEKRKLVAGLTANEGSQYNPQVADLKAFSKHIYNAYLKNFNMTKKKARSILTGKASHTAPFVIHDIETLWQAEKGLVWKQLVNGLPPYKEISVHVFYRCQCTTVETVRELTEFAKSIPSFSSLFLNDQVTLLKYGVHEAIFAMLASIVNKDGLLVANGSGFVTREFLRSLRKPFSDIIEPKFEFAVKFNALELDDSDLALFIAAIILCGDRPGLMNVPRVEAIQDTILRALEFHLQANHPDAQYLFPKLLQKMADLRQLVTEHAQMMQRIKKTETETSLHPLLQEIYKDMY
Sequence of Bile acid receptor (Homo sapiens) (Q96RI1 whole entry, looked up): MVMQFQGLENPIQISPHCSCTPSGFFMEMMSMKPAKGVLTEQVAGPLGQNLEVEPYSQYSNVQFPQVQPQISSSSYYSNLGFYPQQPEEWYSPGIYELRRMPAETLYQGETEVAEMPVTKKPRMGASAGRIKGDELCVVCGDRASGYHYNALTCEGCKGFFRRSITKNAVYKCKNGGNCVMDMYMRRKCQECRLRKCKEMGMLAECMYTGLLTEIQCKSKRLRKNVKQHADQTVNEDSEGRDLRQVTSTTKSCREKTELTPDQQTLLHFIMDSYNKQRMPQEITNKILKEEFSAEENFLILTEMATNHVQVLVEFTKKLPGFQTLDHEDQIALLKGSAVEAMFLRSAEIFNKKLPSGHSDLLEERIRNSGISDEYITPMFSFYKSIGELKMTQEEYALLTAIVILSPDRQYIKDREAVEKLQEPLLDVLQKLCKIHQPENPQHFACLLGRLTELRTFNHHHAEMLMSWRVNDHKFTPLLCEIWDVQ

CCCCCc1ccc(O)cc1
inactive: [1] | [2] | [3]

CCCCCCCCCCCCN1CCCC1=O
active: [5] 49 µM | [7] 54.9 µM
inactive: [4] | [1] | [6] | [3]

c1ccc2cc3c4ccccc4c4ccccc4c3cc2c1
not listed: [1] | [16] | [17] | [18]
inactive: all other assays above

CN(C)CCCc1cc(C(=O)Nc2ccc(-c3ccncc3)cc2)ccc1O
inactive: [16]

Nn1nnc2ccccc21
inactive: [16]

CCCCCCCCCCCCCCCCCCNC(=O)OC1CCN(C(=O)OC[C@H](COC(=O)N(Cc2cccc[n+]2CC)C(=O)c2ccccc2OC)OC)CC1
inactive: [12] | [15]
active: [8] 33.5 µM | [10] 26.6 µM | [5] 26.6 µM | [13] 21.3 µM | [1] 29.8 µM | [7] 23.9 µM | [3] 26.6 µM

CC(C)(C)c1ccc(OC2CCCCC2O)cc1 (centres undefined)
inactive: [1] | [3]

CN(C)C(N)=NCCC[C@H](N)C(=O)O
inactive: [16]

CC/C=C\C/C=C\C/C=C\CCCCCCCC(=O)OC
inactive: [14] | [17] | [3]

Oc1cccc2c(O)cccc12
inactive: [6] | [2]
active: [1] 68.6 µM

CCCCCCCC/C=C\CCCCCCCC(=O)N(CCO)CCO
active: [10] 54.7 µM | [5] 43.5 µM | [1] 30.5 µM
inactive: [8] | [9] | [18] | [4] | [12] | [13] | [3]

CN(C)CCC(c1ccc(Br)cc1)c1ccccn1 (centres undefined)
inactive: [16]
